JMJD2A Tudor inh: inhibitors of human JMJD2A Tudor domain | O75164 | 390,000 compounds, 4.4% hits | Potency, µM (doses to about 114 µM), for the others: at the highest dose activity change, negative = inhibition, hits mostly inhibitors | AID 504339 | AlphaScreen JMJD2A-Tudor / H3K4me3 peptide binding; note: potency is the fitted concentration of half-maximal effect; % is set by controls: 0 for no effect and ±100 for the full control effect; nearly all actives have a fitted effect of over 50% in size
BAZ2B inh: inhibitors of human BAZ2B bromodomain | Q9UIF8 | AlphaScreen BAZ2B-H3K14Ac peptide displacement | Potency, µM (titrated, usually from 114 µM), for the others: top-dose activity change, negative = inhibition, hits mostly inhibitors | 360,000 compounds, 4.4% hits; note: potency is the fitted concentration of half-maximal effect; % is set by controls: 0 for no effect and ±100 for the full control effect; nearly all actives have a fitted effect of over 60% in size
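AlphaScreen luminescence quantifies BAZ2B engagement of H3K14Ac peptide; the protein and biotinylated peptide are both at 50 nM final, buffer PBS pH 7.4 with 0.01% Tween-20, all steps at room temperature.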
HP1b chromo inh: HP1-beta chromodomain-methylated histone interaction inhibition. AlphaScreen HP1-beta / biotin-H3K9me3 peptide binding. 390,000 compounds, 0.56% hits. Potency, µM (doses to about 114 µM), without a hit: at the highest dose activity change, negative = inhibition, most hits filed as inhibitors. P83916; note: potency is the fitted concentration of half-maximal effect; nearly all actives have a fitted effect of over 70% in size
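Compound inhibition of the preformed complex between 50 nM HP1-beta and 50 nM biotinylated H3K9me3 peptide was read by AlphaScreen. Buffer was PBS pH 7.4 with 0.01% Tween-20. Incubations ran 30 min at room temperature, with 10 ug/mL donor/acceptor beads.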
L3MBTL1 inh: L3MBTL1 (human) inhibition | AID 485360 | AlphaScreen L3MBTL1–H3K9me1 peptide binding | 230,000 compounds, 0.66% hits | Potency, µM (highest dose often 57.1 µM), for inactives: at the highest dose activity, negative = inhibition, actives largely listed as inhibitors | Q9Y468; note: potency is the fitted concentration of half-maximal effect; % is set by controls: 0 for no effect and ±100 for the full control effect; nearly all actives have a fitted effect of over 60% in size
Target sequence (Q9Y468 whole entry, looked up): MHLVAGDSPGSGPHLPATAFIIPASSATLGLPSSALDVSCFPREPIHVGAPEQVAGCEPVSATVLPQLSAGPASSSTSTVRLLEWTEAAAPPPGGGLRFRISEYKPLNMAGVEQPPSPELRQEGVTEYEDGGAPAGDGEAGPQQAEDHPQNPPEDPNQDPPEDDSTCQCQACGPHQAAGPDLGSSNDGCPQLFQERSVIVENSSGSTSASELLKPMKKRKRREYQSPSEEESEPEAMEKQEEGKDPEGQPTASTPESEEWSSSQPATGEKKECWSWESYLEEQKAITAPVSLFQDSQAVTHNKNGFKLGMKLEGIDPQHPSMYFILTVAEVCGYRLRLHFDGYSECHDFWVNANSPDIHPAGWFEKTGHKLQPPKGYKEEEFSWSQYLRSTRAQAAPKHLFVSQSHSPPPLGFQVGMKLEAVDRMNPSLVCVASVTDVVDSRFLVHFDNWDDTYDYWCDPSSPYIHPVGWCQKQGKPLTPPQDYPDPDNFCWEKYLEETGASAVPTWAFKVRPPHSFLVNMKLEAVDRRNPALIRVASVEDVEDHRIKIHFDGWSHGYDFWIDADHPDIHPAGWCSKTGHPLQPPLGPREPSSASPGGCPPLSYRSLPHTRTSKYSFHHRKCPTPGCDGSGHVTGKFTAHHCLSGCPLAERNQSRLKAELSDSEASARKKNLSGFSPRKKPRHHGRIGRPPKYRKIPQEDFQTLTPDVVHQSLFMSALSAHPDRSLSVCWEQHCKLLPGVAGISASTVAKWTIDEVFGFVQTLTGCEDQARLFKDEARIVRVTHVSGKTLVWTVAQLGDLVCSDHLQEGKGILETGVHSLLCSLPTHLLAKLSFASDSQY
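L3MBTL1 (50 nM) pre-complexed 30 min with biotinylated H3(1-15)K9me1 peptide (75 nM), then compounds added for 30 min at room temperature; AlphaScreen streptavidin donor/nickel chelate acceptor beads (10 ug/mL final) read after 30 min dark incubation.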
PI5P4Ka inh: blocks human PI5P4K alpha kinase activity; 330,000 compounds, 1.2% hits; P48426; PI5P4Kalpha enzyme, ADP-Glo luminescence, 60 min; stronger effect = lower value; AID 652105; max response, %; active = max response of -50% or lower; inconclusive = between -30% and -50%; inactive = -30% or higher; note: value at the top dose of about 77 µM; % is set by controls: 0 for no effect and ±100 for the full control effect
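qHTS, 1536-well: enzyme/substrate mix, compound by pin tool, 5 microM ATP final; RT 60 min; ADP-Glo reagents 1 (45 min) then 2 (30 min); luminescence.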
G9a block: inhibitors of human histone lysine methyltransferase G9a; Q96KQ7; 350,000 compounds, 8.8% hits; G9a H3K9 monomethylation, AlphaScreen, 2 h; Potency, µM (series often up to 102 µM), for the others: at the highest dose activity, negative = inhibition, hits mostly inhibitors; AID 504332; note: potency is the fitted concentration of half-maximal effect; % is set by controls: 0 for no effect and ±100 for the full control effect; nearly all actives have a fitted effect of over 75% in size
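Readings reflect AlphaScreen signal from monomethyl-H3K9 antibody detection. HMT at 20 nM; substrate b-H3K9 500 nM; cofactor SAM 20 uM; 2 h RT reaction; compounds tested as titrations in qHTS with 15 min preincubation.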
An asterisk follows results filed as active; [ ] = dose if it differs, or a comment. Sampled rows, rich in hits. Any-hit rate of the full collection: about 11%. Unless noted, calls come from the whole dose curve; as a rule, active = well fitted inhibition curve with a large enough effect; inconclusive = small, poorly fitted or top-dose-only effect; inactive = no such curve, though single readings can be large or run the other way.

`Nc1ccc(S(=O)(=O)Nc2nccs2)cc1N=Nc1ccccc1[N+](=O)[O-]` gave JMJD2A Tudor inh 40µM*, HP1b chromo inh 40µM* and PI5P4Ka inh -103*.
For O=C(CCc1ccccc1)NC1CCCc2ccccc21 (stereo unspecified) the results were JMJD2A Tudor inh -14%, BAZ2B inh 2%, HP1b chromo inh 34%, PI5P4Ka inh -16 and G9a block 11%.
`COc1cc(OC)c(NC2(c3ccccc3)C(=O)c3ccccc3C2=O)cc1Cl` gave JMJD2A Tudor inh 20µM*, BAZ2B inh 22µM*, HP1b chromo inh inconclusive and G9a block 13µM*.
COC(=O)c1ccc2nc(C)cc(Nc3ccc(O)cc3)c2c1 was read as JMJD2A Tudor inh -31%, BAZ2B inh -16%, HP1b chromo inh 15% and G9a block inconclusive.
Fc1ccc(C(c2nnnn2C2CCCC2)N2CCc3ccccc32)cc1 (stereo unspecified) was read as JMJD2A Tudor inh inconclusive, BAZ2B inh -38%, HP1b chromo inh 7%, L3MBTL1 inh -1%, PI5P4Ka inh 2 and G9a block -4%[0.501 µM].
`CCCn1c(O)c(C=Nc2ccccc2)sc1=S` gave JMJD2A Tudor inh -22%[11.4 µM], BAZ2B inh -12%, HP1b chromo inh 25%, L3MBTL1 inh 1%, PI5P4Ka inh 15 and G9a block -24%.
`Cc1c(N=NC2=C(O)CCCC2=O)c(=O)n(-c2ccccc2)n1C` gave JMJD2A Tudor inh 14µM*, BAZ2B inh 22µM*, HP1b chromo inh inconclusive, L3MBTL1 inh -8%, PI5P4Ka inh 3 and G9a block 8.9µM*.
COc1ccc2[nH]c3c(N4CCN(Cc5ccc6c(c5)OCO6)CC4)ncnc3c2c1 was read as JMJD2A Tudor inh inconclusive, BAZ2B inh 50µM*, HP1b chromo inh -25%, L3MBTL1 inh -4%, PI5P4Ka inh -23 and G9a block 50µM*.
`CC1CCN(c2ccc(-c3cccc(NS(=O)(=O)c4ccc(F)cc4F)c3)nn2)CC1` gave JMJD2A Tudor inh -34%, BAZ2B inh -30%, HP1b chromo inh 13%[57 µM] and G9a block -4%[59 µM].
Screening CCCn1c(=O)n(C)c(=O)c2c(SCC(=O)NCc3ccco3)nc(C3CC3)nc21 returned JMJD2A Tudor inh 79µM*, BAZ2B inh -26%, HP1b chromo inh 9%, PI5P4Ka inh -1 and G9a block 9%.
For S=c1[nH]nc(COc2ccccc2)n1/N=C/c1cccc(Br)c1 the results were JMJD2A Tudor inh inconclusive, BAZ2B inh -29%, HP1b chromo inh -5%, PI5P4Ka inh -1 and G9a block 8.9µM*.
CCN1CCc2c(sc(NC(=O)c3ccc4ccccc4c3)c2C(N)=O)C1 was read as BAZ2B inh -12% and G9a block 6%.
Screening Cc1ccc(-c2cn(-c3ccccc3)c(SCC(N)=O)n2)cc1C returned JMJD2A Tudor inh inconclusive, BAZ2B inh 50µM*, HP1b chromo inh -22%, L3MBTL1 inh -5%, PI5P4Ka inh 9 and G9a block inconclusive.
For N#Cc1c(NC(=O)COC(=O)c2nccnc2N)sc2c1CCCC2 the results were JMJD2A Tudor inh 25µM*, BAZ2B inh 79µM*, HP1b chromo inh 0%, L3MBTL1 inh -16%, PI5P4Ka inh inconclusive and G9a block 45µM*.
Screening CCCCN(C(=O)CSc1nncn1-c1ccccc1OC)c1c(N)n(Cc2ccccc2)c(=O)[nH]c1=O returned JMJD2A Tudor inh -21%, BAZ2B inh -3%, HP1b chromo inh 24%, L3MBTL1 inh -5%, PI5P4Ka inh -2 and G9a block 56µM*.
Cc1cccc(-c2oc(C)c(C)[n+]2[O-])c1 was read as JMJD2A Tudor inh 45µM*, BAZ2B inh -4%, HP1b chromo inh 2% and G9a block inconclusive.
Screening COc1ccc(CN2CCN(c3ncccn3)CC2)c(C)c1C returned JMJD2A Tudor inh 18µM*, BAZ2B inh 56µM*, HP1b chromo inh inconclusive, L3MBTL1 inh 8%, PI5P4Ka inh 3 and G9a block 4.5µM*.

Source: PubChem (National Center for Advancing Translational Sciences (NCATS))
